Anthrax LF inh2: anthrax lethal factor protease inhibition. P15917. 360,000 tested, 0.12% active. multiplex microsphere protease cleavage assay, LF. inhibition, % at 10 µM
Target sequence (P15917 whole entry, looked up): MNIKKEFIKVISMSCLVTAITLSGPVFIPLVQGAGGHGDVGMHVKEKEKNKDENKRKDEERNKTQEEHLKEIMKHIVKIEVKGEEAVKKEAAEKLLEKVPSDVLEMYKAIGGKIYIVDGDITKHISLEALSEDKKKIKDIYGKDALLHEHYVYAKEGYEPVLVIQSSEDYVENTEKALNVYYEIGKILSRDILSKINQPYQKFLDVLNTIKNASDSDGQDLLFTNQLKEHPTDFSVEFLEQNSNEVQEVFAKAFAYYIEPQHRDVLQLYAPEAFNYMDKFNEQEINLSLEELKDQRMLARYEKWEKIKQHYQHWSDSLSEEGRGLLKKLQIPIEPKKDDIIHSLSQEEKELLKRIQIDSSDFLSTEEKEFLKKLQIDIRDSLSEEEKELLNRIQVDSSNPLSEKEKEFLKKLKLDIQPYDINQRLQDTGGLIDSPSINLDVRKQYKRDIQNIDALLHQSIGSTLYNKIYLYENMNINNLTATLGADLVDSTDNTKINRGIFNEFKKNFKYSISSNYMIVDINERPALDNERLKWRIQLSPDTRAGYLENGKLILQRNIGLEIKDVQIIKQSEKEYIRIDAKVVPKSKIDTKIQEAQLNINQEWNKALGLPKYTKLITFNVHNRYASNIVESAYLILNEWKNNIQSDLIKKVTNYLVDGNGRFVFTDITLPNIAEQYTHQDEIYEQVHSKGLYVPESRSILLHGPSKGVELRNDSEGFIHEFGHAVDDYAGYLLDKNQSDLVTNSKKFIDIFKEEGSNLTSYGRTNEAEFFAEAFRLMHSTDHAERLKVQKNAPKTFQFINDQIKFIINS
MazEF act: activators of E. coli MazEF toxin-antitoxin RNase; activation, % at 20 µM; 350,000 tested, 0.32% active; FAM/BHQ RNA-DNA oligo cleavage fluorescence, 5 h; in the data active = activation above about 50%
DUSP3 inh: inhibitors of human VHR1 phosphatase (DUSP3); recombinant VHR phosphatase, pNPP absorbance; 290,000 tested, 0.52% active; inhibition, % at 13.3 µM; AID 1654; in the data active = inhibition above about 50%
BoNT F protease: BoNT F light chain protease inhibition; inhibition, % at 10 µM; Multiplex microsphere protease cleavage assay, flow cytometry; AID 588497; 360,000 tested, 0.22% active; in the data active = inhibition above about 35%, passing the limit was not always enough; inconclusive = no clear call, values can overlap the other calls
BoNT-A LC inh2: inhibitors of Botulinum neurotoxin A light chain protease; inhibition, % at 10 µM; 360,000 tested, 0.17% active; multiplex microsphere protease substrate cleavage, flow cytometry
Bead autofluor: flagged as autofluorescent in microsphere protease counterscreen; compound autofluorescence counterscreen, microsphere flow cytometry; hits give high values; AID 624483; fluorescence intensity (no concentration beside the values); 360,000 tested, 3.1% active; in the data active = fluorescence intensity above about 16000; inconclusive = no clear call, values can overlap the other calls
Of the large screens only hits and unclear results are named; the others gave an inactive call. Rows were chosen to be rich in hits. Some 4.1% of all compounds tested hit in one or more screens of this group. Cut-off read from the data, not from the text of the source, unless noted: active = inhibition above about 30%; inconclusive = no clear call, values can overlap the other calls; inactive = below that.

O=C(NCCOc1ccccc1F)C1CC(=O)N(c2ccc3c(c2)OCCO3)C1 (stereo not drawn)	none (no result: DUSP3 inh)
CCCN=C(N)/C(C(=O)OCC)=C(\O)c1ccc(OC)cc1	Bead autofluor 21368
N#CCC1c2ccccc2CCN1C(=O)Nc1cccc(C(F)(F)F)c1 (stereo not drawn)	none
c1ccc(-c2csc(-c3ccncc3)n2)cc1	DUSP3 inh 52.5
Cc1cc(C)n2nc(S(=O)(=O)N(CC(C)C)CC(C)C)nc2n1	none
Cc1ccc2cc(C#N)c(N3CCCC3)nc2c1C	none
O=C(CSc1ccccc1)Nc1cc(S(=O)(=O)N2CCOCC2)ccc1N1CCOCC1	MazEF act 75.6
O=C(Nc1c[nH]c(=O)[nH]c1=O)c1cccc(F)c1	none
O=C(Cn1cc([N+](=O)[O-])ccc1=O)NCC1COc2ccccc2O1 (stereo not drawn)	none (no result: DUSP3 inh)
O=C(CC(c1ccccc1)c1cc(Br)ccc1O)N1CCCCC1 (stereo not drawn)	none
O=C(Cn1ncn2c(cc3ccccc32)c1=O)NCCc1cccs1	none
CN(CCCNC(=O)C1CCC(CNS(=O)(=O)c2ccccc2)CC1)Cc1ccccc1 (stereo not drawn)	DUSP3 inh 55.5
CCOC(=O)C1CCN(Cc2ccc(F)c(Br)c2)CC1	BoNT-A LC inh2 inconclusive, Bead autofluor 20738
O=C(CN1CCC(NC(=O)c2ccccc2)CC1)NCc1ccccc1F	none
Cc1cc(NC(=O)CSc2nnc(COc3cccc(C)c3C)n2C)no1	none
CCOC(=O)N1CCN(C(=O)CN(c2cccc(C)c2)S(=O)(=O)c2ccc(C)cc2)CC1	none
CCCCn1c(SCC(=O)Nc2nnc(CC)s2)nc2ccccc2c1=O	BoNT-A LC inh2 inconclusive, Bead autofluor 22336
C[C@H](NC(=O)N1CCn2c1nc1ccccc12)C(=O)NCc1ccc2c(c1)OCO2	none
CN(C)/C(Cn1cncn1)=C1/N=C(c2c(F)cccc2F)OC1=O	none
Cc1onc(-c2ccccc2Cl)c1C(=O)O/N=C(\N)c1cccc([N+](=O)[O-])c1	none (no result: DUSP3 inh)
O=C(c1cccn2c(=O)c3cc(Cl)ccc3nc12)N1CCOCC1	BoNT-A LC inh2 inconclusive, Bead autofluor 23073
O=C(CN1C(=O)c2ccccc2C1=O)Nc1nccs1	none
Fc1ccc2cc(-c3ccsc3)ncc2c1	none (no result: DUSP3 inh)
COc1cc2cc(C(c3nnnn3C3CCCC3)N3CCCCCC3)c(=O)[nH]c2cc1OC (stereo not drawn)	Bead autofluor 20987
O=c1[nH]c(SCc2ccccc2Cl)nc2c1CCCC2	Bead autofluor 20115
CCN1CCN(c2nc3c(C)cccn3c(=O)c2/C=C(\C#N)S(=O)(=O)c2ccccc2)CC1	none
COc1cc2c3c(cccc3c1)C(=O)N(CCN1CCCC1)C2=O	none (no result: DUSP3 inh)
O=C(C1CC1)N1CCC(C(O)(c2ccccc2)c2ccccc2)CC1	BoNT-A LC inh2 inconclusive, Bead autofluor 21864
O=C(CNCc1ccncc1)Nc1cc(S(=O)(=O)N2CCCCC2)ccc1Cl	Bead autofluor 20589
O=C(NCC(=O)N(c1ccccc1)C(C(=O)NC1CCCC1)c1cccnc1)c1cccs1 (stereo not drawn)	DUSP3 inh 53
CCOC(=O)C1=C(N)Oc2cc(C)oc(=O)c2C12C(=O)N1c3c(cccc32)C(C)=CC1(C)C (stereo not drawn)	Bead autofluor 21518
CC(=O)c1c(C)oc2c1cc(NS(=O)(=O)c1ccc(C(=O)O)cc1)c1ccccc12	MazEF act 78.6
COc1ccc(OC)c(N(CC(=O)NCCSc2ccccc2)S(C)(=O)=O)c1	DUSP3 inh 50
Cc1ccc(C(=O)C(OC(=O)CCC(=O)Nc2cccc(C)c2)c2ccccc2)cc1 (stereo not drawn)	none
COC(=O)Nc1ccc(OCc2ccccc2)cc1	none
CCCn1nc(C(=O)N2CCN(S(=O)(=O)c3ccc(C)c(C)c3)CC2)c2ccccc2c1=O	none (no result: DUSP3 inh)
O=C(O)CCNC(=O)CCCn1nnc2ccccc2c1=O	Bead autofluor 20247
CN1/C(=C\P(=O)(N(C)C)N(C)C)C(C)(C)c2ccccc21	none
Cn1c(SCc2ccc(C#N)cc2)nnc1-c1cccc(Cl)c1	Bead autofluor 16948
O=C(CCS(=O)(=O)c1cccs1)Nc1ccc(C(=O)NCc2ccccc2)cc1	DUSP3 inh 53
CC(C)=CC(=O)Nc1ccccc1Br	Bead autofluor 17220
CC[n+]1c(/C=C/N(C)c2ccccc2)sc2ccc(Cl)cc21	Anthrax LF inh2 59.0, BoNT F protease 43.2, BoNT-A LC inh2 59.0
O=C(Nc1ccc(Cl)cc1)N(Cc1cccnc1)Cc1ccco1	none
O=C(c1cccn2c(=O)c3ccccc3nc12)N1CCN(Cc2ccc3c(c2)OCO3)CC1	Bead autofluor 20636
CCCn1c2ccccc2c2nnc(SCC(=O)OCC)nc21	none
COc1ccc(Br)c(C(=O)OCc2cc(=O)oc3cc(C)ccc23)c1	MazEF act 86
CN(Cc1ccccc1)C(=O)CN1C(=O)C2C3C=CC(C3)C2C1=O (stereo not drawn)	Bead autofluor 21276
COc1cc(-c2nn3c(COc4ccccc4)nnc3s2)cc(OC)c1OC	Bead autofluor 23486
Cc1ccnc(N2CCC(C(=O)NNC(=O)c3ccncc3)CC2)n1	none
c1ccc(CCn2c(C3CC3)nc3ccccc32)cc1	Bead autofluor 16345
Cc1ccc(C(C)C)c(OCCCN2C(=O)NC(C)(C)C2=O)c1	none
Cc1coc2c1c(C)cc1oc(=O)c(CC(=O)NCC(=O)NCC(=O)O)c(C)c12	none
COc1ccc(-c2noc(C3CCCN(S(=O)(=O)c4cccc(Cl)c4C)C3)n2)cc1OC (stereo not drawn)	Bead autofluor 17219
C=CCNC(=O)c1n[nH]c2c1CC(C(C)(C)CC)CC2 (stereo not drawn)	none (no result: DUSP3 inh)
O=c1oc2ccc3ccccc3c2c2c1SC(C(F)(F)F)C2 (stereo not drawn)	none
O=C1N=C(N2CCOCC2)S/C1=C1\C(=O)N(Cc2ccccc2)c2ccccc21	Bead autofluor 16736
Cc1ccc([N+](=O)[O-])cc1N=Cc1ccc(Br)s1	Bead autofluor 20554
CN(CCCNC(=O)C1CCC(=O)N1Cc1ccccc1Cl)c1ccccc1 (stereo not drawn)	Bead autofluor 16389
Cc1nc(SCC(=O)c2ccc(F)cc2)c([N+](=O)[O-])[nH]1	none
CC(=O)Nc1ccc(/C=N/Nc2nncc3ccccc23)cc1	BoNT F protease 47.5
O=C1COc2ccc(C(=O)COC(=O)c3ccc(F)cc3Cl)cc2N1	none (no result: DUSP3 inh)
Cc1cc(N2CCN(C(=O)c3ccco3)CC2)n2nc(-c3cccc(Cl)c3)cc2n1	BoNT-A LC inh2 inconclusive, Bead autofluor 16545
O=C(N/N=C\c1c(O)ccc2ccccc12)c1cncc(Br)c1	BoNT-A LC inh2 42
Nc1c(C(=O)NCc2ccco2)c2nc3ccccc3nc2n1Cc1ccccc1	none
COc1ccc(CCNC(=O)CSc2ncn[nH]2)cc1	Bead autofluor 19819
CCOC(=O)C1=NN(c2ccccc2C)C2=NC(C)=C(C(=O)OC)C(c3cccs3)N12 (stereo not drawn)	Bead autofluor 17523
